We go through ten compounds from PubChem BioAssay.

The target of assay [1] is Neuropeptide Y receptor type 2 (Homo sapiens) (UniProt P49146). Nature of the assay: NPY-Y2 potentiators or agonists, confirmation, cell-based (AID 1539; in the data active = activation above about 33%). To be noted: cell-based NPY-Y2 potentiator/agonist assay; at 3.6 µM; hits give high values.
The target in assay [2] is Neuropeptide Y receptor type 1 (Homo sapiens) (UniProt P25929). Nature of the assay: NPY-Y1 potentiators or agonists, counter-screen for NPY-Y2 potentiator project, cell-based, fluorescence (AID 1651; in the data active = activation above about 45%;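 also: cells stimulated with submaximal NPY then isoproterenol with phosphodiesterase inhibitor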). To be noted: Y1 HEK293-CNG cells, membrane potential fluorescence; at 3.6 µM; hits give high values.
Chain of Neuropeptide Y receptor type 1 (Homo sapiens) (P25929 whole entry, looked up): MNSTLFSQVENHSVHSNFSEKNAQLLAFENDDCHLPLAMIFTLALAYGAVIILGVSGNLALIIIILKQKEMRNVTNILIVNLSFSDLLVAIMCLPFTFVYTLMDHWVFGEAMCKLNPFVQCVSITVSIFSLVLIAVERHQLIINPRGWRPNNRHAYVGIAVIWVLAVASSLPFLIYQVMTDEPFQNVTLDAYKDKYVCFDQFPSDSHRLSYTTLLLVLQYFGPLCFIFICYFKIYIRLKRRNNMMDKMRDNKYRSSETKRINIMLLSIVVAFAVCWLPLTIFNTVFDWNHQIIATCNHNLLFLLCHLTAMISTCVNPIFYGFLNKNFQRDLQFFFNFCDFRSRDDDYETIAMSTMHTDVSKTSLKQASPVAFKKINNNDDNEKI
For assay [3] the target is unchanged. Put plainly: NPY-Y1 direct agonists, selectivity assay for NPY-Y2 potentiator project, cell-based, fluorescence (AID 1702).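 Also: cells stimulated with 1 µM isoproterenol plus the PDE inhibitor Ro 20-1724; 0% = isoproterenol with DMSO and no NPY and 100% = 40 nM NPY; Y1 agonists lower the membrane potential dye signal.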 The settings on record: HEK293 Y1-CNGC, membrane potential fluorescence, agonism; at 3.6 µM; hits give high values.
The nature of assay [4]: CNGC cAMP sensor activity inhibitors, counter-screen for NPY-Y2 potentiator project, cell-based, HEK293-CNG parental, membrane potential fluorescence (AID 1703;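 active = inhibition above the control-well mean plus 3 SD of those wells, cut at about 22% in these data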;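 also: 0% = DMSO with isoproterenol and 100% = DMSO without isoproterenol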). The settings on record: isoproterenol cAMP, at 3.6 µM, hits give high values.
The target in assay [5] is Neuropeptide Y receptor type 2 (Homo sapiens) (UniProt P49146). Nature of the assay: NPY-Y2 direct agonists, counter-screen for NPY-Y2 potentiator project, cell-based, fluorescence (AID 1710;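 active = activation above the mean of solvent-only control wells plus 3 SD, cut at about 10% in these data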;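 also: cells stimulated by isoproterenol with no NPY added so direct agonism is tested; 0% = DMSO with isoproterenol alone and 100% = NPY at EC100 plus isoproterenol; agonism lowers probe fluorescence through less cAMP and CNG channel opening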). To be noted: HEK293 Y2/CNGC cells, membrane potential fluorescence, agonist mode; at 3.6 µM; hits give high values. On the technique in general: Counterscreens check selectivity or assay interference.

Assay [6] addresses Sphingosine 1-phosphate receptor 4 (Homo sapiens) (UniProt O95977). Put plainly: S1P4 receptor antagonists, human, confirmation, cell-based (AID 1524; in the data active = inhibition above about 30%). To be noted: S1P4-expressing cell line, antagonist mode, reporter read-out; at 4.98 µM; hits give high values.
In assay [7] the target is Sphingosine 1-phosphate receptor 1 (Homo sapiens) (UniProt P21453). Put plainly: S1P1 receptor antagonists, human, counter-screen for S1P4 antagonist project, cell-based (AID 1564; in the data active = inhibition above about 40%;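 also: receptor stimulated with S1P near its EC80; 0% = agonist stimulated wells and 100% = vehicle only wells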). The settings on record: cell-based S1P1 antagonist counterscreen, at 4.98 µM, hits give high values.
Chain of Sphingosine 1-phosphate receptor 1 (Homo sapiens) (P21453 whole entry, looked up): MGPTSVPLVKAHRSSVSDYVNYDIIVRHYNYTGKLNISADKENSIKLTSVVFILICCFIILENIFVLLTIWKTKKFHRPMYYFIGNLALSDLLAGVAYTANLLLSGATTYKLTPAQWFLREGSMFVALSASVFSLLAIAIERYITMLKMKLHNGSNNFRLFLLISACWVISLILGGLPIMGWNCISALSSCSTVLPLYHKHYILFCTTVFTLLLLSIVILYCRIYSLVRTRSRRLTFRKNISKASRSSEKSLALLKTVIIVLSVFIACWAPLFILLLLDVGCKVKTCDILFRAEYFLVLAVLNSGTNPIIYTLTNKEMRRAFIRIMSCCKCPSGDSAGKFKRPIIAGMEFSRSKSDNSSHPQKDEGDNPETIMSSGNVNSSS
Assay [8] can be described thus: growth loss of phage-infected E. coli expressing H. pylori AddAB, confirmation, AddAB inhibitor project, absorbance, E. coli V3065, T4 phage, triplicate (AID 488942;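 active = mean inhibition above a set limit taken from the earlier primary screen, cut at about 13% in these data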;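 also: higher means less bacterial growth since AddAB block lets phage replicate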). The settings on record: OD, at 11.9 µM, hits give high values, T4 phage with gene 2 nonsense mutations.
The nature of assay [9]: growth loss of RecBCD+ E. coli with mutant T4 phage, counter-screen for AddAB inhibitor project, absorbance, V66 E. coli (AID 488955;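 active = mean inhibition above the mean of solvent-only control wells plus 3 SD, cut at about 4% in these data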;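 also: optical density read after an 18 h incubation at 37 °C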). The settings on record: OD growth, at 11.9 µM, hits give high values.
Assay [10] can be described thus: bacterial viability inhibition counter-screen, confirmation, counter-screen for AddAB inhibitor project, absorbance (AID 488956; in the data active = inhibition above about 25%). The settings on record: absorbance (AddAB counterscreen), at 11.9 µM, hits give high values.
A short description of assay [11]: StAR promoter reporter inhibitors, counter-screen for LRH-1 inverse agonist project, cell-based, luminescence, high throughput (AID 651611; in the data active = inhibition above about 28%). The settings on record: StAR promoter luciferase reporter counterscreen, at 3.6 µM, hits give high values.
Assay [12] has as its target Nuclear receptor subfamily 5 group A member 2 (Homo sapiens) (UniProt O00482). Put plainly: LRH-1 (NR5A2) inverse agonists, retest, confirmation, cell-based, luminescence (AID 651613; in the data active = inhibition above about 42%;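 also: HEK293T cells co-transfected with LRH-1 and StAR promoter luciferase reporter; 0% = vehicle wells and 100% = parental cells lacking receptor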). The settings on record: cell-based LRH-1 luciferase reporter, inverse agonism; at 3.6 µM; hits give high values. On the technique in general: In a reporter assay the amount or activity of a reporter protein is the signal.

Assay [13] has as its target Steroidogenic factor 1 (Homo sapiens) (UniProt Q13285). Nature of the assay: SF1 (NR5A1) inverse agonists, counter-screen for LRH-1 inverse agonist project, cell-based, luminescence, high throughput (AID 651614; in the data active = inhibition above about 44%;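 also: cells cotransfected with StAR promoter reporter and SF1 expression vector; 0% = vehicle on cells with receptor and 100% = vehicle on cells lacking receptor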). To be noted: cell-based SF1 luciferase reporter, at 3.6 µM, hits give high values.
The nature of assay [14]: VP16 transactivation reporter inhibitors, counter-screen for LRH-1 inverse agonist project, cell-based, luminescence, high throughput (AID 651615; in the data active = inhibition above about 33%). To be noted: Gal4-VP16 luciferase reporter cells, at 3.6 µM, hits give high values.
A short description of assay [15]: growth loss of phage-infected RecBCD+ E. coli, confirmation, RecBCD inhibitor project, absorbance, E. coli V66, T4 gene 2 phage (AID 651982;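 active = mean inhibition over triplicates exceeding the hit threshold derived in the original primary screen, cut at about 11% in these data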). The settings on record: E. coli V66 + T4 2- phage, growth OD; at 11.9 µM; hits give high values.
Assay [16] can be described thus: E. coli viability inhibition, counter-screen for RecBCD inhibitor project, absorbance, high throughput (AID 651983; in the data active = inhibition above about 20%;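 also: E. coli strain V66 grown with compound alone and no phage infection; 0% = bacteria with DMSO vehicle only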). To be noted: absorbance (OD) growth, at 11.9 µM, hits give high values.
Assay [17] in a line: growth loss of phage-infected AddAB-carrying E. coli, confirmation, counter-screen for RecBCD inhibitor project, absorbance, E. coli V3065, T4 phage (AID 651984;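 active = mean inhibition above the solvent-only control wells' mean plus 3 SD, cut at about 22% in these data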;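 also: higher means less bacterial growth from phage killing when AddAB is blocked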). The settings on record: E. coli expressing H. pylori AddAB + T4 phage, OD growth; at 11.9 µM; hits give high values; gene 2 mutant T4, recBCD-deleted host.
Assay [18] in a line: KLF5 expression inhibitors, confirmation, DLD-1 cells, luminescence (AID 1834;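 active = inhibition above a set limit taken from the earlier primary screen, cut at about 63% in these data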;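 also: 0% = DMSO wells and 100% = LY294002 at 200 µM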). The settings on record: DLD-1 KLF5 promoter firefly luciferase reporter, at 4 µM, hits give high values.
Assay [19] is described as follows: cytotoxicity in rat IEC-6 cells, cytotoxicity control for KLF5 inhibitor project, cell-based, luminescence, triplicate (AID 1905; in the data active = inhibition above about 23%;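 also: cells exposed to compounds for 48 hours before viability read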). To be noted: IEC-6 rat intestinal cells, viability luminescence; at 4 µM; hits give high values.
Assay [20] deals with Photoreceptor-specific nuclear receptor (Homo sapiens) (UniProt Q9Y5X4). Put plainly: NR2E3 agonist confirmation in cells, cell-based, luminescence, CHO-S two-hybrid (AID 624378;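 active = average inhibition above a cutoff equal to the mean inhibition of all tested compounds plus one SD, cut at about 70% in these data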;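 also: 0% = DMSO in NR2E3 cells and 100% = DMSO in cells lacking NR2E3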). To be noted: CHO-S mammalian two-hybrid NR2E3-NCOR, luciferase luminescence; at 3.98 µM; hits give high values.
Assay [21] is described as follows: GAL4-VP16 reporter modulators, confirmation, counter-screen for NR2E3 agonist project, cell-based, luminescence, CHO-S, high throughput (AID 624379;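 active = mean inhibition above a cutoff equal to the average over all tested compounds plus one standard deviation, cut at about 70% in these data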;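 also: 0% = DMSO with VP16-transfected cells and 100% = DMSO with cells lacking VP16; higher means less reporter light so more repression of VP16 activity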). The settings on record: CHO-S GAL4-VP16 luciferase reporter, at 3.98 µM, hits give high values.
The nature of assay [22]: Gal4-VP16 luciferase reporter inhibitors, counter-screen for COUP-TFII antagonist project, cell-based, luminescence, HEK293 (AID 687007; in the data active = inhibition above about 13%). To be noted: at 8.5 µM, hits give high values.
Assay [23] has as its target COUP transcription factor 2 (Homo sapiens) (UniProt P24468). Nature of the assay: NR2F2 transcriptional activity inhibitors, confirmation, cell-based, luciferase reporter, HEK293, triplicate (AID 687008;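 active = mean inhibition over three repeats above a set limit taken from the earlier primary screen, cut at about 38% in these data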;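 also: 100% = cells given the luciferase reporter alone without the COUP-TF2 vector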). The settings on record: HEK293 NGFI-A luciferase reporter, luminescence; at 8.5 µM; hits give high values.
Assay [24] addresses Receptor-interacting serine/threonine-protein kinase 2 (Homo sapiens) (UniProt O43353). Put plainly: NOD2-RIPK2 binding disruptors, retest, confirmation, fluorescence, CHO cells, BLA complementation, triplicate (AID 624370;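 active = mean inhibition across replicates above a set limit taken from the earlier primary screen, cut at about 21% in these data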;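 also: 0% = DMSO-only wells and the high end = clavulanate BLA-blocked wells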). To be noted: CCF4 FRET, at 4.98 µM, hits give high values.
A short description of assay [25]: beta-lactamase reporter inhibitors in CHO cells, confirmation, artefact control for NOD2-RIPK2 interaction inhibitor project, cell-based, CHO-K1 CMV-bla, CCF4 FRET, fluorescence (AID 624371;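 active = mean inhibition above the low-control mean inhibition plus three low-control SD, cut at about 11% in these data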;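 also: 0% = DMSO only wells and 100% = clavulanate high control wells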). To be noted: CCF4 FRET ratio, counterscreen, at 4.98 µM, hits give high values.
Assay [26] concerns the target Nuclear receptor coactivator 3 (Homo sapiens) (UniProt Q9Y6Q9). Nature of the assay: SRC3 coactivator transcriptional activity inhibitors, confirmation, cell-based, luminescence, quadruplicate (AID 588792;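 active = mean inhibition over 43.08%, the solvent-only control mean plus 3 SD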;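 also: 0% = DMSO treated cells and 100% = gossypol at 36 µM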). The settings on record: HEK293 GAL4-SRC3 luciferase reporter, at 3.6 µM, hits give high values.
Assay [27] relates to transactivating tegument protein VP16 (Human herpesvirus 1), Gal4-VP16 luciferase reporter. Put plainly: VP16 transactivation inhibitors, counter-screen for SRC3 inhibitor project, cell-based, luminescence, high throughput (AID 588794; in the data active = inhibition above about 30%). To be noted: mammalian cells, VP16-driven luciferase reporter luminescence; at 3.6 µM; hits give high values.
Assay [28] has as its target Nuclear receptor coactivator 1 (Homo sapiens) (UniProt Q15788). Put plainly: SRC1 coactivator transcriptional activity inhibitors, confirmation, cell-based, luminescence, quadruplicate (AID 588820;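 active = mean inhibition above 46.68%, the untreated control wells mean plus 3 SD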;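 also: 0% = DMSO wells and 100% = gossypol 36 µM treated wells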). To be noted: HEK293 GAL4-SRC1 luciferase reporter, at 3.6 µM, hits give high values.
Assay [29] in a line: VP16 transactivation inhibitors, counter-screen for SRC1 inhibitor project, cell-based, luminescence, high throughput (AID 588824; in the data active = inhibition above about 25%). To be noted: cell-based VP16 transactivation luciferase luminescence; at 3.6 µM; hits give high values.

Unmarked numbers belong to inactive results. The list shows a part of the results. Activity calls are given as the source filed them.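 The calls were made as follows, unless noted: active = activation above the mean of DMSO-only control wells plus 3 SD (cut at about 18% in these data); inactive = the rest.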

Chain of Nuclear receptor subfamily 5 group A member 2 (Homo sapiens) (O00482 whole entry, looked up): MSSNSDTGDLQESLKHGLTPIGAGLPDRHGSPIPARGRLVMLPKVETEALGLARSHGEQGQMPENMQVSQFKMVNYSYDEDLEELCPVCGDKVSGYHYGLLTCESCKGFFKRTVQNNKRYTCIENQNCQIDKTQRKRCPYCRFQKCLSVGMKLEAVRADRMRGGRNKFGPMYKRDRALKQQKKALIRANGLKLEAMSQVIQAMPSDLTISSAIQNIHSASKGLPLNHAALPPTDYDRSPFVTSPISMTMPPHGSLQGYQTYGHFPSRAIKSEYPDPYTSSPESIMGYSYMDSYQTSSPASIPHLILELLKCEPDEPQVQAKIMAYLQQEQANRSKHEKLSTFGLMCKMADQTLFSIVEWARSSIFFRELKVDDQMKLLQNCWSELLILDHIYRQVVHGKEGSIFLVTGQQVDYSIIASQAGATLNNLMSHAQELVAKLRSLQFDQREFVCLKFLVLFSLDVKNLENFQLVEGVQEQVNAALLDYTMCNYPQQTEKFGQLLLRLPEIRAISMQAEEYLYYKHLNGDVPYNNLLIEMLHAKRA
Chain of Neuropeptide Y receptor type 2 (Homo sapiens) (P49146 whole entry, looked up): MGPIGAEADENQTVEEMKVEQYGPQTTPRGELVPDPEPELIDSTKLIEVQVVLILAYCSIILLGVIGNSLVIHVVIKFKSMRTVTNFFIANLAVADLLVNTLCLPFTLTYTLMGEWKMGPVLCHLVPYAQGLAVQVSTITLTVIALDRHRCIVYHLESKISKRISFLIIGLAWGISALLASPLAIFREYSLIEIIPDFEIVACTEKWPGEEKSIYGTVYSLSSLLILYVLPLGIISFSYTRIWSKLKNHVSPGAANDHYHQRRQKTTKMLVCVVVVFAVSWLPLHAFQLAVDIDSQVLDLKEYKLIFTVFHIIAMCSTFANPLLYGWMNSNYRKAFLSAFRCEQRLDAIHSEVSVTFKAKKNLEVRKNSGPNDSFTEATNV
Chain of Steroidogenic factor 1 (Homo sapiens) (Q13285 whole entry, looked up, the tested form may be a part): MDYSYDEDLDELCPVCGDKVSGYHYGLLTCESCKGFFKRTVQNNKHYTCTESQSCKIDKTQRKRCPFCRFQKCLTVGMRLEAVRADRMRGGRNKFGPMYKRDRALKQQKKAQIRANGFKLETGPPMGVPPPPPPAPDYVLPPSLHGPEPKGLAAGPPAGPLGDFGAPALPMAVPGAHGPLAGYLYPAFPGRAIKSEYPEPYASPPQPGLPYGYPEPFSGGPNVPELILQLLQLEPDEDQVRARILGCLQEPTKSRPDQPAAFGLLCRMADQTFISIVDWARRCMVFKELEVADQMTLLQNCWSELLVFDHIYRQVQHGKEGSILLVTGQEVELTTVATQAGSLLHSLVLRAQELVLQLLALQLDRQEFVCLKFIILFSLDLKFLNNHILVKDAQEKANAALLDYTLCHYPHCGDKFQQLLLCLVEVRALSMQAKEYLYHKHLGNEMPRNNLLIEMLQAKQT
Chain of Sphingosine 1-phosphate receptor 4 (Homo sapiens) (O95977 whole entry, looked up): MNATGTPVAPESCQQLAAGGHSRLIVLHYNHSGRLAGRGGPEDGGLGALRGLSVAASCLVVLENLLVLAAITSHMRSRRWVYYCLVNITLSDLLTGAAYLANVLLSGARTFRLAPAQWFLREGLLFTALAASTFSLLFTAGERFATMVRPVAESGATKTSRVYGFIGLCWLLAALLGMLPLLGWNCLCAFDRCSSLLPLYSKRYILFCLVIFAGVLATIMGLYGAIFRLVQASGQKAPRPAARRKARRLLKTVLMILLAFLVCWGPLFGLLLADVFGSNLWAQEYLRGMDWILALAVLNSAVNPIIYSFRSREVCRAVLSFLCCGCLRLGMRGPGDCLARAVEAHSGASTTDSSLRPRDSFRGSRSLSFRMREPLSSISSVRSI
Chain of COUP transcription factor 2 (Homo sapiens) (P24468 whole entry, looked up): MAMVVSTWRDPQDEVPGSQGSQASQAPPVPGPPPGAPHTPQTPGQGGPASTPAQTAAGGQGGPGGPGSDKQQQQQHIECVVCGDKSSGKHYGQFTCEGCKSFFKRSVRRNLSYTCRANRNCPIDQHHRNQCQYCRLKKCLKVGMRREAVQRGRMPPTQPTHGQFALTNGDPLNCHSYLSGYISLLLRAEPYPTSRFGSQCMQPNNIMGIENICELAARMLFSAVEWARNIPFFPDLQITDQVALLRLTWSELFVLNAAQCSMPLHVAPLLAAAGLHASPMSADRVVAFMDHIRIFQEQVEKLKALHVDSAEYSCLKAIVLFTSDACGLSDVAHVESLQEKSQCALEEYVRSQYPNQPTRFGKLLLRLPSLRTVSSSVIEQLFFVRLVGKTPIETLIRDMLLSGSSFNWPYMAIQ
Chain of Receptor-interacting serine/threonine-protein kinase 2 (Homo sapiens) (O43353 whole entry, looked up): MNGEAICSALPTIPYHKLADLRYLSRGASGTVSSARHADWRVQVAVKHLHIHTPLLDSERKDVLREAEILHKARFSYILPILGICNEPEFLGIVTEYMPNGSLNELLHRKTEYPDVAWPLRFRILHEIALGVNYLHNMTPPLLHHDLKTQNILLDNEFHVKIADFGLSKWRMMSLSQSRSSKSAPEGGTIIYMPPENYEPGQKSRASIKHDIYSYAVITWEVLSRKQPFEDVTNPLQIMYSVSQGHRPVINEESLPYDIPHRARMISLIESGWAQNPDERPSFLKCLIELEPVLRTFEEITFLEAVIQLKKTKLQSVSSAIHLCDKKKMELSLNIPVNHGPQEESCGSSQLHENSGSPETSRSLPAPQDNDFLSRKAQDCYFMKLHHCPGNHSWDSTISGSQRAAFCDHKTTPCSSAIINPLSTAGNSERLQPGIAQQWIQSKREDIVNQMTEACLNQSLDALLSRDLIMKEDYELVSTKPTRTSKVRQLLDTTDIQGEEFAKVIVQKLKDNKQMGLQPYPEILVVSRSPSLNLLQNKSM
Chain of Nuclear receptor coactivator 1 (Homo sapiens) (Q15788 whole entry, looked up, the tested form may be a part): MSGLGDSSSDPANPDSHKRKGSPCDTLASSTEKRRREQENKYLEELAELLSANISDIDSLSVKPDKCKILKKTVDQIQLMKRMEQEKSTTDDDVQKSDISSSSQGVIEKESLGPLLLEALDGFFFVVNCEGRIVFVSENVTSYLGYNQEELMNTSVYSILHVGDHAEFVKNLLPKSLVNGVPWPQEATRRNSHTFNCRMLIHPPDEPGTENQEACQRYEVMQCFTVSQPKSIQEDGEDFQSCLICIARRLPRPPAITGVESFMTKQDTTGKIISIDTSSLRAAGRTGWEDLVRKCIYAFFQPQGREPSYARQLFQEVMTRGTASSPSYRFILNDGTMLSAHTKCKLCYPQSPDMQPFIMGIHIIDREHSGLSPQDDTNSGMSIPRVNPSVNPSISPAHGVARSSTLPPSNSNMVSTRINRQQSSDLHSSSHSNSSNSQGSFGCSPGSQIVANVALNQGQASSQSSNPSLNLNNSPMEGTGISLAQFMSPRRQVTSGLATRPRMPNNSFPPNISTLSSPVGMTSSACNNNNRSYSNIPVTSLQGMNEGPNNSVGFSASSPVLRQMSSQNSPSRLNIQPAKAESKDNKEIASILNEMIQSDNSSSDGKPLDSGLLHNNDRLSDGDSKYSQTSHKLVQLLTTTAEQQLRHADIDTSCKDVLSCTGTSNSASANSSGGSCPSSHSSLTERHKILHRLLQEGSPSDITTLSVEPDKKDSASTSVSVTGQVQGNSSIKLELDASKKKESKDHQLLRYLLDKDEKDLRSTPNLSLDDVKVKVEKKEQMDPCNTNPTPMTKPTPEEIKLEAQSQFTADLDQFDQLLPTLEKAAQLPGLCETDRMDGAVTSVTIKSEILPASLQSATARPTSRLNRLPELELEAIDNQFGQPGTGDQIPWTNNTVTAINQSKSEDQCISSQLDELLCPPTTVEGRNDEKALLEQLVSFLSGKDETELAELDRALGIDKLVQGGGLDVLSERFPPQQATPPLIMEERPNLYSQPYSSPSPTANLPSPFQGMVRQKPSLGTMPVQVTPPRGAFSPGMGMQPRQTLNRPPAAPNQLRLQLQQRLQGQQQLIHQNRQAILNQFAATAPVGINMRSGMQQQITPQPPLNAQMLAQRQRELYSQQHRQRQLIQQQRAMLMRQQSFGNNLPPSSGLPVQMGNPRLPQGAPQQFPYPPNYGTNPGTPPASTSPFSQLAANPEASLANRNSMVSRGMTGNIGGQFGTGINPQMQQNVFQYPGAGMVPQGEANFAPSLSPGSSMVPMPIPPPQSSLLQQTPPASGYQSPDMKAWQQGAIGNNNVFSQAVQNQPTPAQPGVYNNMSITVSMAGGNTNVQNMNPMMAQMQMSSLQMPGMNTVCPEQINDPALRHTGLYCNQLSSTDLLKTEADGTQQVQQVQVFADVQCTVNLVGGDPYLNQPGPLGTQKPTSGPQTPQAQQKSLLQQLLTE

On to `O=C1NC(c2ccc(-c3ccccc3[N+](=O)[O-])o2)C(C(=O)c2ccc(Cl)cc2)C(O)(C(F)(F)F)N1` (configuration not stated), for which the activation in assay [1] is 28.1%; in [2], 38.7%; in assay [3] it was 30.5% (active); in assay [5], 32.6% (active). For the same compound, in assay [4], the inhibition was 31.2% (active).
Taken in the same sequence, the figures for `O=C(NCc1ccccc1)c1ccc(S(=O)(=O)Nc2cccc(C(F)(F)F)c2)cc1` were 10.8%, 17%, 12%, 19.8% (active) and 16.6%.
As for `Cc1cccc(NC(=O)c2ccc([N+](=O)[O-])o2)c1`, the inhibition was 79% (active) in assay [6]; 20.2% in [7]; 98% (active) in assay [8]; 11.9% (active) in [9]; 34.5% (active) in assay [10]; 21.1% in assay [11]. Besides, the inhibition was 58.8% (active) in [12]; 57% (active) in assay [13]; -13.2% in [14]; 7.5% in [15]; 8.19% in assay [16]; 66.8% (active) in [17].
Consider `CN(CCO)c1ccc(/C=N/Nc2nncc3ccccc23)cc1`, for which the inhibition in assay [18] was 91.2% (active); in assay [19] it was -0.69%.
On to `Cn1nccc1C(=O)NC1CCCc2c1cnn2-c1ccc(F)cc1F` (configuration not stated), for which the inhibition in [18] was 24.7%; in assay [19] it was 13.8%; in [20] it was 96.4% (active); in assay [21], 86.3% (active); in assay [11] it was 20.2%; in assay [12], 62.8% (active). Moreover, the inhibition in assay [13] was 67.1% (active); in [14], 57.1% (active); in [22], -3.41%; in assay [23], 62.2% (active).
For `N/C(=N\S(=O)(=O)c1cc(C(F)(F)F)cc(C(F)(F)F)c1)c1cccs1`, the activation in assay [1] is 20.3%; in assay [2], 29.6%; in assay [3], 15.7%; in [5] it was 23.1% (active). Besides, the inhibition in assay [4] is 25.6% (active).
As for `CN(C)c1ccc(CNC2C3CC4CC(C3)CC2C4)cc1` (configuration not stated), the activation in [1] is 7.01%; in [2] it was -7.77%; in assay [3], -11.2%; in [5] it was -2.65%. The inhibition in assay [4] is 5.13%.
For `CC1CC(C)CN(S(=O)(=O)c2cccc(C(=O)N3C(=O)c4cccc(N)c4C3=O)c2)C1` (configuration not stated), the inhibition in assay [6] is 32.3% (active); in [7] it was 8.25%; in [24] it was 34.1% (active); in [25], 33.2% (active).
For the compound `COc1ccccc1N1CCN(C(=O)c2cc(=O)c3cc(C)cc(C)c3o2)CC1`, the values for the inhibition in [18] and in assay [19] were 87.3% (active) and 58.2% (active), respectively.
As for `C[C@@H]1C[C@@H]2O[C@H]2/C=C\C=C\C(=O)Cc2c(Cl)c(O)cc(O)c2C(=O)O1`, the inhibition in [18] is 67.1% (active); in [19] it was 38% (active); in assay [26], 62.2% (active); in assay [27] it was 74.4% (active); in [28] it was -17.6%; in assay [29], 72% (active). In addition, the inhibition is 55.7% (active) in assay [11]; 68.5% (active) in assay [12]; 56.9% (active) in [13]; 79.3% (active) in [14]; 64.3% (active) in assay [22]; 68% (active) in assay [23].

As a reminder, the inhibition is the drop in the measured response relative to a control, in per cent.
